In PubChem BioAssay AID1443 (Sanford-Burnham Center for Chemical Genomics, 2008):
Hit rate of the full screen: of about 220,000 compounds, about 880 (0.4%) were called active. Shown is part of a subset that was picked to be rich in actives. Values without a mark were called inactive.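 How the source made its calls: active means cell killing above 50% in the first pass at 4 µM, then a duplicate retest at 5 µM averaging 50% or more; inactive means the rest.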

Test: PPC-1 cell viability loss under TRAIL – PPC-1 cells, ATPLite luminescence, uHTS, TRAIL potentiator project, primary screen (AID 1443);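 further: plate controls were cells with TRAIL plus DMSO for no effect and medium-only wells lacking cells for full effect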
Details: PPC-1 cells + TRAIL, hits give high values; at 4 µM unless noted
Compound `CCCCCCCNc1nc(Cl)nc(NCCO)n1` has a cell killing (% activity) of 17.1%.
Compound `O=c1cnnc(Nc2ccccc2)[nH]1` has a cell killing (% activity) of 30.6%.
With `COc1cccc(/C=N/Nc2cc(C)nc(-c3ccccc3O)n2)c1O` the cell killing (% activity) was 21.2%.
`COC(=O)C(=Nc1ccccc1)/C(C(=O)C(=O)N(C)c1ccccc1)=C(\O)c1ccc(Cl)cc1` showed a cell killing (% activity) of -15.5%.
`Cc1cc(-n2cnc(-c3cn(C)nc3C)n2)no1` gave a cell killing (% activity) of -10.4%.
Compound `O=C(Cn1c(=S)nc2ccccn21)N1CCc2ccccc2C1` has a cell killing (% activity) of -12%.
Work on `Cc1nc2cc(NCc3cccs3)ccc2n1C` yielded a cell killing (% activity) of 1.5%.
With `NCCCC[C@@H]1NC(=O)[C@H](CCC(=O)O)NC(=O)c2cc([N+](=O)[O-])cc(I)c2NCC[C@@H](C(N)=O)NC1=O` the cell killing (% activity) was -6.5%.
Work on `Cc1ccc(C)n1NC(=O)c1ccc([N+](=O)[O-])cc1` yielded a cell killing (% activity) of 11.3%.
In the case of `O=C(COC(=O)c1ccc(Cl)nc1)NCc1ccc2c(c1)OCO2`, the cell killing (% activity) is reported as -2.9%.
Compound `CCCCCC(O)c1cccc(OCc2ccc3ccccc3n2)c1` (stereo unspecified) has a cell killing (% activity) of 10.7%.
In the case of `CC1(C)COC(c2cccn2Cc2ccccc2Cl)=N1`, the cell killing (% activity) is reported as 3.7%.
Work on `COc1cccc(/C=N/NC(=O)c2cccc([N+](=O)[O-])c2)c1OS(=O)(=O)c1ccc(C)cc1` yielded a cell killing (% activity) of -0.7%.
In the case of `CCOc1ccc(-c2ccc(SCC(=O)N3CCOCC3)nn2)cc1`, the cell killing (% activity) is reported as 56.9% [at 5 µM] (active).
`C=C(C)CNC(=S)Nc1ccc(S(=O)(=O)Nc2cnc3ccccc3n2)cc1` gave a cell killing (% activity) of 12.5%.
`CC1(C)N=C(c2ccccn2)C(C)(C)N1O` showed a cell killing (% activity) of 22.7%.
Compound `COc1ccc(OC)c(C(=O)c2ccc(Cl)cc2)c1` has a cell killing (% activity) of -11.3%.
For `COc1ccccc1N1CCN(C(=O)c2ccc(Cl)c(S(=O)(=O)N3CCCC3)c2)CC1`, the cell killing (% activity) was 0.9%.
For `Cn1nccc1NC(=O)CC(CC(=O)O)c1ccccc1` (stereo unspecified), the cell killing (% activity) was 5.7%.
With `Cc1nc(-c2ccc(Cl)cc2)sc1C(=O)NN` the cell killing (% activity) was 59.4% [at 5 µM] (active).
In the case of `O=C1CSC(c2ccccc2)N1c1nc(-c2ccc(Cl)cc2Cl)cs1` (stereo unspecified), the cell killing (% activity) is reported as 27.7%.
In the case of `O=C(Nc1ccc(S(=O)(=O)Nc2nccs2)cc1)c1cccc(S(=O)(=O)N2CCOCC2)c1`, the cell killing (% activity) is reported as 10.1%.
`c1ccc(-c2cn3cccnc3n2)cc1` showed a cell killing (% activity) of 13.7%.
For `Cc1nc2cc3c(cc2s1)OCO3`, the cell killing (% activity) was 9%.
For `COc1ccc(-c2nc(-c3ccccc3)no2)c(OC)c1`, the cell killing (% activity) was 68% [at 5 µM] (active).
Work on `O=C(NN1C(=O)C2C(C1=O)C1C=CC2C12CC2)c1ccccc1Cl` (stereo unspecified) yielded a cell killing (% activity) of 15.1%.
For `CCC(C)Cn1c(O)cc2nn(-c3nc4ccccc4s3)c(=O)c-2c1C` (stereo unspecified), the cell killing (% activity) was 56% [at 5 µM] (active).
Work on `COc1ccc(C2=NOC3(CC(=O)N(c4ccc(C)cc4)C3=O)C2)cc1` (stereo unspecified) yielded a cell killing (% activity) of 12.3%.
`O=c1c(-c2ccccc2)cnc2n1CCS2` showed a cell killing (% activity) of -3.9%.
Work on `COc1cccc(NC(=O)CC(c2ccc(OC(C)C)cc2)c2ccccc2OC)c1` (stereo unspecified) yielded a cell killing (% activity) of 22.6%.
In the case of `Cc1cc(C)nc(NC(=O)/C=C/c2ccc(Cl)cc2)n1`, the cell killing (% activity) is reported as -2.4%.
Work on `O=[N+]([O-])c1ccc(N2CCN(S(=O)(=O)c3ccccc3)CC2)cc1N1CCc2ccccc2C1` yielded a cell killing (% activity) of 8.9%.
Work on `CCOc1ccc(CN2CCN(Cc3ccon3)CC2CCO)cc1` (stereo unspecified) yielded a cell killing (% activity) of 8.1%.
`CCN(CC(=O)Nc1ccc(S(=O)(=O)N2CCCC2)cc1)CC(=O)Nc1cccc(OC)c1` gave a cell killing (% activity) of 6.9%.
In the case of `Cc1nc2cc(NC(=O)Nc3cccc(F)c3)ccc2n1C`, the cell killing (% activity) is reported as 54.1% [at 5 µM] (active).
In the case of `CCOc1cc(NC(=O)c2ccccn2)c(OCC)cc1NC(=O)c1ccc(OC)cc1`, the cell killing (% activity) is reported as 6.2%.
In the case of `CC(=O)c1cc(-c2ccccc2)n(CC(=O)NC2CCCCC2)c1C`, the cell killing (% activity) is reported as 6.9%.
For `CC(C)(O)C#Cc1ncc(C(F)(F)F)cc1Cl`, the cell killing (% activity) was 3.1%.
In the case of `COC(=O)c1sc(NC(=S)NC(=O)c2ccc(C)cc2)nc1C`, the cell killing (% activity) is reported as 27.1%.
`Cc1ccc(NS(=O)(=O)c2ccc(N/N=C/c3ccccc3OCC(=O)O)c([N+](=O)[O-])c2)c(C)c1` showed a cell killing (% activity) of -2.4%.
Compound `Cc1cc(NC(=O)CN2CCCC(C)C2)n(-c2nc3ccccc3s2)n1` (stereo unspecified) has a cell killing (% activity) of -3.9%.
With `COc1cc(OC)c2ccc(=O)oc2c1C(CCN1CCN(c2ccccc2)CC1)c1ccc2c(c1)OCO2` (stereo unspecified) the cell killing (% activity) was -2.2%.
`CC(c1ccccn1)N(CCN(C)C)C(=S)Nc1ccccc1F` (stereo unspecified) gave a cell killing (% activity) of 20.3%.
Compound `Cc1ccc(C(=O)NNc2ncnc3ccccc23)cc1` has a cell killing (% activity) of 35.9%.
With `O=C(CSc1nnc(-c2ccc([N+](=O)[O-])cc2)o1)Nc1ccccn1` the cell killing (% activity) was 51% [at 5 µM] (active).
`Cc1cc(C)c2c(NC(=O)C3CC3)nn(C)c2n1` showed a cell killing (% activity) of 0.3%.
In the case of `COc1cc(SC)ccc1C(=O)Nc1cc(C)ccn1`, the cell killing (% activity) is reported as 53.7% [at 5 µM] (active).
For `Fc1ccccc1Cc1ccc(Cl)nn1`, the cell killing (% activity) was 22.4%.
With `COCc1nnc(NC(=O)c2ccc3c(c2)OCO3)s1` the cell killing (% activity) was 21.9%.
With `O=C(Nc1nc2ccccc2s1)c1ccc2c(c1)OCO2` the cell killing (% activity) was 61.1% (active).
Work on `CN1CCN(CC#CCC2(O)c3ccccc3-c3ccccc32)CC1` yielded a cell killing (% activity) of 1.7%.
In the case of `CC(=O)NC1C(Oc2ccc(C)cc2)OC2COC(c3ccco3)OC2C1O` (stereo unspecified), the cell killing (% activity) is reported as 2.4%.
With `Cc1ccc(-n2[nH]c(C)c(/C=N/NC(=O)c3cccc([N+](=O)[O-])c3)c2=O)cc1C` the cell killing (% activity) was 60.3% (active).
With `COc1ccc(-c2noc(-c3cccc(OC)c3OC)n2)cc1OC` the cell killing (% activity) was 18.8%.
For `CCOC(=O)c1c(/N=C/C2C(=O)CC(C)(C)CC2=O)sc(C)c1C`, the cell killing (% activity) was 14.1%.
In the case of `O=C(OCC1O[C@@H](OC(=O)c2cc(O)c(O)c(O)c2)[C@@H](OC(=O)c2cc(O)c(O)c(O)c2)[C@@H](OC(=O)c2cc(O)c(O)c(O)c2)[C@@H]1OC(=O)c1cc(O)c(O)c(O)c1)c1cc(O)c(O)c(O)c1` (stereo partly specified), the cell killing (% activity) is reported as -9.9%.
`COc1cc2c(cc1OC)C(=O)NCC(C)(C)O2` gave a cell killing (% activity) of 20.2%.
In the case of `OCCCNc1nccc(-c2cc(Nc3cccc(Cl)c3)ncn2)n1`, the cell killing (% activity) is reported as 80.9% (active).
In the case of `COCCn1c(C)cc(C2=NNC(=Nc3ccc(F)cc3)SC2)c1C`, the cell killing (% activity) is reported as 12.3%.
In the case of `NC(=O)COC(=O)/C=C/c1ccc2ccccc2n1`, the cell killing (% activity) is reported as 14.6%.
In the case of `CCN(CC)C(=O)CS(=O)CC(=O)Nc1cc(OCCOC)c(Cl)cc1Cl` (stereo unspecified), the cell killing (% activity) is reported as 3.5%.
Work on `O=C(Cc1cccs1)N/N=C/c1ccc(OCc2ccccc2)cc1` yielded a cell killing (% activity) of 20%.
Work on `CC(C)C(C)(C#N)NC(=O)CSc1nc2scc(-c3ccccc3)c2c(=O)[nH]1` (stereo unspecified) yielded a cell killing (% activity) of 22.3%.
Compound `COc1cc(/C=N/NC(=O)c2ccccc2)ccc1OS(=O)(=O)c1ccccc1` has a cell killing (% activity) of 21.5%.
With `CC1CC(=S)Nc2ccccc2N1Cc1ccccc1` (stereo unspecified) the cell killing (% activity) was 16%.
`CC(C)NC(=O)NCCCCCCS(C)=O` (stereo unspecified) gave a cell killing (% activity) of 20.6%.
Compound `COc1ccc(/C=N/Nc2nc3ccccc3o2)cc1OC` has a cell killing (% activity) of 33%.
Compound `N#CCc1ccc(OC(=O)c2cccnc2)cc1` has a cell killing (% activity) of 0.5%.
Compound `COc1cccc(C(=O)n2ccc(-c3cccs3)n2)c1` has a cell killing (% activity) of -11.4%.
For `O=c1c2ccccc2cnn1Cc1n[nH]c(=S)n1-c1ccccc1F`, the cell killing (% activity) was 17.1%.
`COc1ccc(-c2ccnc(SCC(=O)N3CCOCC3)n2)cc1` gave a cell killing (% activity) of 20.6%.
`Cc1nc2cc(NC(=O)NC3CC3)ccc2n1C` showed a cell killing (% activity) of 14.9%.
Compound `CCOC(=O)c1sc2nc(C)nc(Nc3ccc(OC)c(OC)c3)c2c1C` has a cell killing (% activity) of -11.6%.
`CC(C)c1ccc(NC(=S)NNc2ccc(Cl)c(C(=O)O)c2)cc1` gave a cell killing (% activity) of -1.7%.
For `COc1ccc(C(=O)Nc2nncs2)c(OC)c1`, the cell killing (% activity) was 21.1%.
Work on `c1ccc(-c2noc(-c3cccs3)n2)nc1` yielded a cell killing (% activity) of 31.1%.
Compound `COc1ccc(-c2noc(-c3ccc(C)cc3)n2)cc1` has a cell killing (% activity) of 25.4%.
In the case of `COc1ccc(C(=O)Nc2ccccc2C(=O)N/N=C/c2ccccc2OC)cc1`, the cell killing (% activity) is reported as 28.7%.
`CC(C(=O)Nc1ccc(F)c(F)c1F)N1CCCCCC1` (stereo unspecified) showed a cell killing (% activity) of 30.5%.
`Cn1cnc([N+](=O)[O-])c1Sc1n[nH]c(N)n1` showed a cell killing (% activity) of -16.4%.
`COc1ccccc1NC(=O)CCSc1nnc(-c2ccc(O)cc2)o1` gave a cell killing (% activity) of -2.2%.
In the case of `O=C(O)c1ccc(N/N=C/c2cn(-c3ccccc3)nc2-c2cccs2)cc1`, the cell killing (% activity) is reported as 79% [at 5 µM] (active).
For `O=C(Oc1ccc(-c2nc(-c3ccccn3)no2)cc1)c1ccccc1`, the cell killing (% activity) was 54.2% [at 5 µM] (active).
`O=S(=O)(NCC1CCCO1)c1cnc(Cl)c(Cl)c1` (stereo unspecified) showed a cell killing (% activity) of -24.2%.
Compound `CCOC(=O)N1CCN(CC(=O)Nc2cc(C)nn2-c2nc3ccccc3s2)CC1` has a cell killing (% activity) of -8.9%.
Work on `O=C(c1cn(-c2ccccc2)nc1-c1cc2ccccc2oc1=O)N1CCOCC1` yielded a cell killing (% activity) of 28.2%.
With `O=c1c2cc(-c3ccccc3)sc2nc2n1N=C(c1cccs1)CS2` the cell killing (% activity) was 30.8%.
Work on `O=C(CCl)Nc1cccc(CP(=O)(c2ccccc2)c2ccccc2)c1` yielded a cell killing (% activity) of -1.1%.
For `S=c1[nH]nc(/C=C/c2ccccc2)o1`, the cell killing (% activity) was -2.3%.
In the case of `Fc1ccccc1Cn1cnc(NC(=S)NCCc2ccccc2)n1`, the cell killing (% activity) is reported as 23.7%.
With `COc1ccc(NC(=O)C2=NNC(=O)CC2)cc1S(=O)(=O)N1CCCCC1` the cell killing (% activity) was 2.4%.
In the case of `COc1ccc(Cn2c(O)c(/C=C3/C=CC=N3)c(=O)[nH]c2=O)cc1`, the cell killing (% activity) is reported as 5.9%.
For `CC(C)n1cnc2c(Nc3cccc(Cl)c3)nc(N(CCO)CCCO)nc21`, the cell killing (% activity) was 8.8%.
`O=S(=O)(Nc1ccc(OC(F)(F)F)cc1)c1cccc2nonc12` gave a cell killing (% activity) of 7.3%.
In the case of `Cn1c(=NC(=O)c2cnccn2)sc2ccccc21`, the cell killing (% activity) is reported as 53.2% [at 5 µM] (active).
With `CCC/C(C)=N\Nc1nc2c(c(=O)n(C)c(=O)n2C)n1C` the cell killing (% activity) was 8%.
